Assay results taken from PubChem BioAssay (NCI).
About 79,000 compounds went through this panel and 15% of them were active in at least one assay; those are over-represented in the sample as a whole. Active and inactive are the calls of the source. Rule as the data show it: active = growth inhibition above about 70%; inactive = the rest.

Tests used:
[1] = NCI Yeast Anticancer Drug Screen. Data for the wt2 strain (AID 169);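 also: 0% = growth of vehicle-treated yeast cultures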; conditions: S. cerevisiae wt2 strain growth inhibition, active compounds read high
Procedure, shortened: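 Values express reduction in yeast growth under compound treatment, referenced to vehicle-treated cells.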

[2] = NCI Yeast Anticancer Drug Screen. Data for the mlh1 strain (AID 171);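 also: 0% = growth of vehicle-treated control cultures of the same strain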; conditions: S. cerevisiae mlh1 strain growth inhibition, active compounds read high
Procedure, shortened: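 Steps: expose the defined-mutant yeast strain to compound; expose a parallel culture to vehicle; measure growth; express compound effect as inhibition relative to the vehicle culture.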

[3] = NCI Yeast Anticancer Drug Screen. Data for the sgs1 strain (AID 173);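 also: 0% = growth of vehicle-only control cultures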; conditions: S. cerevisiae sgs1 mutant, active compounds read high
Procedure, shortened: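 Treat defined-mutant yeast with compound; measure growth; calculate inhibition relative to vehicle-treated cells.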

[4] = NCI Yeast Anticancer Drug Screen. Data for the mlh1 rad18 strain (AID 175); conditions: S. cerevisiae mlh1 rad18 strain growth inhibition, active compounds read high
Procedure, shortened: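 Test agents were incubated with a yeast strain of defined genotype (DNA damage repair defect). Inhibition of growth was derived by comparison with vehicle-exposed cultures.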

[5] = NCI Yeast Anticancer Drug Screen. Data for the rad18 strain (AID 177); conditions: S. cerevisiae rad18 mutant growth inhibition, active compounds read high
Procedure, shortened: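 A genetically defined yeast mutant impaired in DNA damage repair was treated with test compounds, then its growth was measured against cultures receiving vehicle alone.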

[6] = NCI Yeast Anticancer Drug Screen. Data for the rad52 strain (AID 147);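 also: 0% = growth of vehicle-treated control cultures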; conditions: S. cerevisiae rad52 mutant growth inhibition, active compounds read high
Procedure, shortened: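 Screen used a yeast mutant impaired in DNA repair. After compound exposure, growth was measured. Values reflect inhibition compared with vehicle-treated cells.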

[7] = NCI Yeast Anticancer Drug Screen. Data for the wt1 strain (AID 149);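 also: 0% = growth of vehicle-treated wt1 cultures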; conditions: S. cerevisiae wt1 strain (SPY 50644) growth inhibition, active compounds read high
Procedure, shortened: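 Yeast wt1 strain exposed to compounds; growth inhibition measured relative to vehicle-treated controls.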

[8] = NCI Yeast Anticancer Drug Screen. Data for the rad50EPP+ strain (AID 151);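 also: 0% = growth of vehicle-treated control cultures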; conditions: S. cerevisiae rad50 mutant strain, active compounds read high
Procedure, shortened: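 Exposing the rad50EPP+ strain to each compound, growth was compared with vehicle-only cultures to give inhibition.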

[9] = NCI Yeast Anticancer Drug Screen. Data for the mgt1 strain (AID 153); conditions: S. cerevisiae mgt1 mutant growth inhibition, active compounds read high
Procedure, shortened: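 Genetically defined yeast (mgt1) treated with compound; inhibition of growth expressed against vehicle-treated controls.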

[10] = NCI Yeast Anticancer Drug Screen. Data for the rad50 strain (AID 155);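 also: 0% = growth of vehicle-only cultures of the same strain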; conditions: S. cerevisiae rad50 strain growth inhibition, active compounds read high
Procedure, shortened: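 Yeast carrying a defined DNA repair defect were exposed to test compounds, and growth was compared with vehicle-treated controls to give percent inhibition.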

[11] = NCI Yeast Anticancer Drug Screen. Data for the mec2-1 strain (AID 157); conditions: S. cerevisiae mec2-1 strain, active compounds read high
Procedure, shortened: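 Readout is yeast growth inhibition, normalised to vehicle-treated controls, in the mec2-1 strain exposed to compound.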

[12] = NCI Yeast Anticancer Drug Screen. Data for the rad14 strain (AID 159);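 also: 0% = growth of vehicle-treated control cultures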; conditions: S. cerevisiae rad14 strain growth inhibition, active compounds read high
Procedure, shortened: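 Yeast cells carrying a defined DNA-repair defect were exposed to compounds, and growth inhibition was calculated relative to vehicle-treated control cultures.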

[13] = NCI Yeast Anticancer Drug Screen. Data for the sgs1 mgt1 strain (AID 161);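 also: 0% = growth of cultures given vehicle only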; conditions: S. cerevisiae sgs1 mgt1 strain, active compounds read high
Procedure, shortened: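 Compounds are added to genetically altered yeast, and growth is compared with cultures given vehicle alone to give percent inhibition.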

[14] = NCI Yeast Anticancer Drug Screen. Data for the CLN2oe strain (AID 163);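 also: 0% = growth of vehicle-only control cultures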; conditions: S. cerevisiae CLN2oe strain, active compounds read high
Procedure, shortened: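 Values reflect how much compound exposure reduced yeast growth, referenced to vehicle-exposed cells. Assay organism is a strain with a defined genetic change affecting cell-cycle control.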

[15] = NCI Yeast Anticancer Drug Screen. Data for the cln2 rad14 strain (AID 165);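 also: 0% = growth equal to vehicle treated cultures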; conditions: S. cerevisiae cln2 rad14 strain, active compounds read high
Procedure, shortened: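 Relative to vehicle controls, growth inhibition of compound-treated cln2 rad14 yeast was recorded.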

[16] = NCI Yeast Anticancer Drug Screen. Data for the bub3 strain (AID 167); conditions: S. cerevisiae bub3 mutant strain, active compounds read high
Procedure, shortened: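 Compounds were applied to a genetically altered yeast strain carrying a cell-cycle control defect. Growth inhibition was scored against vehicle-treated controls.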

[17] = at 5.0 µM (retest, dose inferred, filed as 0.5)
[18] = at 50.0 µM (retest, dose inferred, filed as 5.0)

Measured: growth inhibition

CCOC(=O)c1cc(-c2ccc(Cl)cc2)c([N+](=O)[O-])n1C
inactive: [1]; at 1.2 µM 6% | [1]; at 3.7 µM 13% | [1]; at 11.0 µM 13% | [2]; at 1.2 µM 28% | [2]; at 3.7 µM 36% | [2]; at 11.0 µM 56% | [3]; at 1.2 µM 27% | [3]; at 3.7 µM 29% | [3]; at 11.0 µM 58% | [4]; [17] 45% | [5]; at 1.2 µM 3% | [5]; at 3.7 µM 37%
active: [1]; at 33.0 µM 70% | [1]; at 100.0 µM 97% | [2]; at 33.0 µM 94% | [2]; at 100.0 µM 96% | [3]; at 33.0 µM 97% | [3]; at 100.0 µM 98% | [4]; [18] 97% | [4]; at 50.0 µM 87.9% | [5]; at 11.0 µM 71% | [5]; at 33.0 µM 95% | [5]; at 100.0 µM 96%

CC(C)[N+]([O-])(CCCNc1c2ccccc2nc2cccc([N+](=O)[O-])c12)C(C)C
active: [6]; at 3.7 µM 83% | [6]; at 11.0 µM 94% | [6]; at 33.0 µM 96% | [6]; at 100.0 µM 98% | [7]; at 33.0 µM 78% | [7]; at 100.0 µM 94% | [8]; at 33.0 µM 91% | [8]; at 100.0 µM 97% | [9]; at 33.0 µM 90% | [9]; at 100.0 µM 98% | [10]; [17] 70% | [10]; at 11.0 µM 86% | [10]; at 33.0 µM 93% | [10]; [18] 97% | [10]; at 50.0 µM 87.6% | [10]; at 100.0 µM 96% | [11]; at 11.0 µM 96% | [11]; at 33.0 µM 98% | [11]; [18] 99% | [11]; at 50.0 µM 87% | [11]; at 100.0 µM 99% | [12]; at 3.7 µM 93% | [12]; at 11.0 µM 98% | [12]; at 33.0 µM 99% | [12]; at 100.0 µM 99% | [13]; [17] 89% | [13]; [18] 98% | [13]; at 50.0 µM 93.6% | [14]; at 33.0 µM 88% | [14]; at 100.0 µM 95% | [15]; [17] 96% | [15]; [18] 99% | [15]; at 50.0 µM 96% | [16]; at 33.0 µM 90% | [16]; [18] 97% | [16]; at 100.0 µM 98% | [1]; at 33.0 µM 89% | [1]; at 100.0 µM 96% | [2]; at 33.0 µM 91% | [2]; at 100.0 µM 98% | [3]; at 3.7 µM 84% | [3]; at 11.0 µM 93% | [3]; at 33.0 µM 96% | [3]; at 100.0 µM 97% | [4]; [17] 92% | [4]; [18] 98% | [4]; at 50.0 µM 95.2% | [5]; at 1.2 µM 96% | [5]; at 3.7 µM 96% | [5]; at 11.0 µM 96% | [5]; at 33.0 µM 97% | [5]; at 100.0 µM 97%
inactive: [6]; at 1.2 µM 48% | [7]; at 1.2 µM 0% | [7]; at 3.7 µM 3% | [7]; at 11.0 µM 18% | [8]; at 1.2 µM 6% | [8]; at 3.7 µM 26% | [8]; at 11.0 µM 66% | [9]; at 1.2 µM 0% | [9]; at 3.7 µM 6% | [9]; at 11.0 µM 24% | [10]; at 1.2 µM 24% | [10]; at 3.7 µM 57% | [11]; at 1.2 µM 13% | [11]; at 3.7 µM 69% | [11]; [17] 68% | [12]; at 1.2 µM 50% | [14]; at 1.2 µM -3% | [14]; at 3.7 µM 2% | [14]; at 11.0 µM 42% | [16]; at 1.2 µM -14% | [16]; at 3.7 µM -8% | [16]; [17] -2% | [16]; at 11.0 µM 33% | [16]; at 50.0 µM 11.9% | [1]; at 1.2 µM 1% | [1]; at 3.7 µM 5% | [1]; at 11.0 µM 24% | [2]; at 1.2 µM 3% | [2]; at 3.7 µM 10% | [2]; at 11.0 µM 37% | [3]; at 1.2 µM 64%
